Experimental data from PubChem BioAssay (NCATS).
Records with an inconclusive call do not appear. Calls of active or inactive are those of the source. Unless noted, calls follow the shape of the dose curve; as a rule, active = well fitted curve in the direction sought with a large enough effect; inconclusive = small, poorly fitted or top-dose-only effect, or another doubt; inactive = no such curve, though single readings can be large; an effect the other way counts as inactive or inconclusive.

Tests used:
[1] = qHTS for Inhibitors of Plasmodium falciparum (GB4) proliferation (AID 504315); also: nearly all actives have a fitted effect of over 50% in size; also: potency is read from the fitted curve at half-maximal effect;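 as to activity change, negative = inhibition: 0% = DMSO vehicle and -100% = 0.29 µM artemisinin control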
Method in brief: (§1)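 Erythrocytes infected with P. falciparum line (0.3% parasitemia, 2.5% hematocrit final) incubated with compounds 72 h at 37 °C, 5% CO2; SYBR Green lysis buffer added, fluorescence read next day. Normalized to 0.29 uM artemisinin and DMSO.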

[2] = qHTS for Inhibitors of Plasmodium falciparum (7G8) proliferation (AID 504316); also: nearly all actives have a fitted effect of over 65% in size; also: potency is read from the fitted curve at half-maximal effect;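 as to activity change, negative = inhibition: series mostly up to about 6.7 µM; 0% = DMSO vehicle and -100% = 0.29 µM artemisinin full kill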
Method in brief: as §1

[3] = qHTS for Inhibitors of Plasmodium falciparum (HB3) proliferation (AID 504318); also: nearly all actives have a fitted effect of over 60% in size; also: potency is read from the fitted curve at half-maximal effect;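 as to activity change, negative = inhibition: 0% = DMSO vehicle and -100% = artemisinin control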
Method in brief: as §1

[4] = qHTS for Inhibitors of Plasmodium falciparum (CP250) proliferation (AID 504320); also: potency is read from the fitted curve at half-maximal effect;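 as to activity change, negative = inhibition: plate controls were DMSO vehicle for no effect and 0.29 µM artemisinin control for full effect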
Method in brief: as §1

[5] = biological target: Atrial natriuretic peptide receptor 1 (Homo sapiens) (UniProt P16066); experiment: Natriuretic polypeptide receptor (hNpr1) antagonism - Pilot CMLD screen (AID 1347052; calls by dose curve;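 also: HEK293 cells with hNpr1 stimulated by hNppA peptide at 0.1 nM; cGMP level read as GloSensor luciferase luminescence after agonist stimulation; series mostly up to about 9.2 µM; % is scaled to controls: 0 for no effect and ±100 for the full control effect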)
[6] = biological target: Cytochrome P450 2C9 (Homo sapiens) (UniProt P11712); experiment: qHTS Assay for Inhibitors and Substrates of Cytochrome P450 2C9 (AID 883); also: nearly all actives have a fitted effect of over 60% in size; also: potency is read from the fitted curve at half-maximal effect; as to activity change, negative = inhibition: % is scaled to controls: 0 for no effect and ±100 for the full control effect
Method in brief: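 10nM CYP2C9 + 100uM Luciferin-H (=KM), 25mM KPO4; cpd 10 min 37C; NADPH regen, 60 min 37C; stop/detect with P450 Glo-Buffer 20 min; luminescence. Norm. to 57uM sulphaphenazole as full inhibition.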

[7] = biological target: Cytochrome P450 3A4 (Homo sapiens) (UniProt P08684); experiment: qHTS Assay for Inhibitors and Substrates of Cytochrome P450 3A4 (AID 884); also: series mostly up to about 57 µM; % is scaled to controls: 0 for no effect and ±100 for the full control effect; nearly all actives have a fitted effect of over 50% in size
Method in brief: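 20 nM human CYP3A4 with 25 uM Luciferin-PPXE (at KM) in 200 mM KPO4, preincubated 10 min with compound; NADPH regeneration started a 60 min RT reaction. Luciferin detected by luminescence, normalized to 57 uM ketoconazole as full inhibition.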

[8] = biological target: Cytochrome P450 2D6 (Homo sapiens) (UniProt P10635); experiment: qHTS Assay for Inhibitors and Substrates of Cytochrome P450 2D6 (AID 891);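 also: luciferin methyl ether substrate demethylated by CYP2D6 with NADPH regeneration; % is scaled to controls: 0 for no effect and ±100 for the full control effect; nearly all actives have a fitted effect of over 60% in size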
Method in brief: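 Human CYP2D6 (5 nM) with 30 uM Luciferin-ME EGE (at Km) in 100 mM KPO4, compound preincubated 10 min, then NADPH regeneration system for 60 min at room temperature. Luciferin read by luminescence; normalized to 1.43 uM quinidine.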

[9] = biological target: Cytochrome P450 2C19 (Homo sapiens) (UniProt P33261); experiment: qHTS Assay for Inhibitors and Substrates of Cytochrome P450 2C19 (AID 899); also: nearly all actives have a fitted effect of over 60% in size; also: potency is read from the fitted curve at half-maximal effect; as to activity, negative = inhibition: % is scaled to controls: 0 for no effect and ±100 for the full control effect
Method in brief: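 Luminescent read-out of luciferin formed from Luciferin-H EGE (10uM, equal to KM). Enzyme 5nM in 50mM KPO4; compound added, 10 min at 37C, then NADPH regenerating system for 60 min at 37C. Full inhibition defined by 57uM ketoconazole.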

Sequence of Atrial natriuretic peptide receptor 1 (Homo sapiens) (P16066 whole entry, looked up): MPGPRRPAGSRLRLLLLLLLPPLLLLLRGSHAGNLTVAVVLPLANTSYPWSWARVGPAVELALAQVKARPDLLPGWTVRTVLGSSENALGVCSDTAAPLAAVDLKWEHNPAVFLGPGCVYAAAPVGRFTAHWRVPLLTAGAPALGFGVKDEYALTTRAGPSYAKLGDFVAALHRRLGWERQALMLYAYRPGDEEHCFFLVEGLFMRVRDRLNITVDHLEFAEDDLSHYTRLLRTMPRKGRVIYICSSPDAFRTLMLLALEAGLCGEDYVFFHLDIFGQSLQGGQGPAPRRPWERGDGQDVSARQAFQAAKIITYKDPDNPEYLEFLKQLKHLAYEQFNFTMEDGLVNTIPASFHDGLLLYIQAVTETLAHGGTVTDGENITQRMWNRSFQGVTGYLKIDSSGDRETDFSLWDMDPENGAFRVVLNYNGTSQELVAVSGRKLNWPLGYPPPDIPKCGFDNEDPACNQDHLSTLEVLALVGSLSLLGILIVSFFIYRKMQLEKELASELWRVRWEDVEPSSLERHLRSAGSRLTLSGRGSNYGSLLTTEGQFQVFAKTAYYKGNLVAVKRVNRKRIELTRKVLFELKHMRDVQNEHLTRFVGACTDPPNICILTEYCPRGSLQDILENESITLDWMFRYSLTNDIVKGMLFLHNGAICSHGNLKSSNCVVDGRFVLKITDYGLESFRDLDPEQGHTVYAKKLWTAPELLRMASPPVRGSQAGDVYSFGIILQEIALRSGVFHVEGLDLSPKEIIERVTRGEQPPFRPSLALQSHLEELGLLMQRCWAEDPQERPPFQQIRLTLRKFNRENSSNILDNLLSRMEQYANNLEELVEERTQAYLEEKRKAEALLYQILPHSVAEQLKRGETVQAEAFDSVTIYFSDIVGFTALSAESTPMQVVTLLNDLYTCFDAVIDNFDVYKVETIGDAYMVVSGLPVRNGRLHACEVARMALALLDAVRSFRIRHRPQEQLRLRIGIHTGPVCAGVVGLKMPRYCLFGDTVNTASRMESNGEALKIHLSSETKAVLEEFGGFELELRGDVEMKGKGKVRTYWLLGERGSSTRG
Sequence of Cytochrome P450 2C9 (Homo sapiens) (P11712 whole entry, looked up): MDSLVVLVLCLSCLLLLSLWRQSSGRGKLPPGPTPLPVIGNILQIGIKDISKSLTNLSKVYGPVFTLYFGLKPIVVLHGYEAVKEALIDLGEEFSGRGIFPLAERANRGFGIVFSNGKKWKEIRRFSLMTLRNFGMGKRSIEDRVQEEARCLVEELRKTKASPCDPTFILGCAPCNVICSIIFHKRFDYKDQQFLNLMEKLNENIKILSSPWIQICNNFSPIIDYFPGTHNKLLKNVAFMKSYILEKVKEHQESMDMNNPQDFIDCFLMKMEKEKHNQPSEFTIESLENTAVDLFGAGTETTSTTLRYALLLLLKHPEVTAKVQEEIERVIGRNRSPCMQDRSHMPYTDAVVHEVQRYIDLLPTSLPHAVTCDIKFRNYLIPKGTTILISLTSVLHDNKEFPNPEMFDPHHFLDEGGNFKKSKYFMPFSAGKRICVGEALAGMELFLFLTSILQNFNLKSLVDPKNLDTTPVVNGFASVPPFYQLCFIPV
Sequence of Cytochrome P450 2C19 (Homo sapiens) (P33261 whole entry, looked up): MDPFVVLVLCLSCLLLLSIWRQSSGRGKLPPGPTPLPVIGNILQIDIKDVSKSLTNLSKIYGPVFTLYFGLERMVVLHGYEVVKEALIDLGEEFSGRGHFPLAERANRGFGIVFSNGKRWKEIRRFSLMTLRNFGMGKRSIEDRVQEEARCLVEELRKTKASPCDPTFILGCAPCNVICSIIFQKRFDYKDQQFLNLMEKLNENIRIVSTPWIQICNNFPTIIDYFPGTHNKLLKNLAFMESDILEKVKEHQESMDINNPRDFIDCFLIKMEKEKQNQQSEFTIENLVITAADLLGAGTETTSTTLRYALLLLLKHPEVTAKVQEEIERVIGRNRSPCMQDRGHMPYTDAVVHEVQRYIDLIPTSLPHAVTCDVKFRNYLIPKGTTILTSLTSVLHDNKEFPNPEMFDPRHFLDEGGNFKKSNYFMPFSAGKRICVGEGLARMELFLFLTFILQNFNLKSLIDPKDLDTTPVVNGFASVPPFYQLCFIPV
Sequence of Cytochrome P450 2D6 (Homo sapiens) (P10635 whole entry, looked up): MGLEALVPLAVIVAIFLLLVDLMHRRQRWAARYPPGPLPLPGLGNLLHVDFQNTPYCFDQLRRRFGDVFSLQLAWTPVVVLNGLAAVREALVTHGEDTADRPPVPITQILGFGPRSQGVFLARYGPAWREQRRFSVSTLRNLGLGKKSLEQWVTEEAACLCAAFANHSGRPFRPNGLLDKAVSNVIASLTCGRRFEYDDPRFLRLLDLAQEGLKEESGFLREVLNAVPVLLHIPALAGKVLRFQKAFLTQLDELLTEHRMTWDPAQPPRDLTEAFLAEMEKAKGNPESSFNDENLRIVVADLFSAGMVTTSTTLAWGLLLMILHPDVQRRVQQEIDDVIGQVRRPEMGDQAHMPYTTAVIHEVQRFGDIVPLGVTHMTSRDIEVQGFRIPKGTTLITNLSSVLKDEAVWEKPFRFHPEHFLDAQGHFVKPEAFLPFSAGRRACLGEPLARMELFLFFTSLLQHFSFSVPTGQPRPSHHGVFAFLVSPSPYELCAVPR
Sequence of Cytochrome P450 3A4 (Homo sapiens) (P08684 whole entry, looked up): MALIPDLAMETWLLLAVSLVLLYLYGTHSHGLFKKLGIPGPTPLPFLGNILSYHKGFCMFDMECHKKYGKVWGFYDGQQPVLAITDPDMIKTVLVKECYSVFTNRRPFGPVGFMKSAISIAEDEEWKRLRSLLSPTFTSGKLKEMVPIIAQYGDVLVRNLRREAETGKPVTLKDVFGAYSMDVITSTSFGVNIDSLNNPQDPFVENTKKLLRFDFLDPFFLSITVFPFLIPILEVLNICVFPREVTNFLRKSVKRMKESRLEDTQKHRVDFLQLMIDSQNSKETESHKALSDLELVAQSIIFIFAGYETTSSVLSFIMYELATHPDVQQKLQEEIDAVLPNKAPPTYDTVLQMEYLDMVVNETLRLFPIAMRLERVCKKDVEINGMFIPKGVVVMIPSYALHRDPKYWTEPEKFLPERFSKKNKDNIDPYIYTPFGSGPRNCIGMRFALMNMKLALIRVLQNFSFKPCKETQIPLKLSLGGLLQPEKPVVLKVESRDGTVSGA

COCCN1C(=NCC(C)C)NC(c2ccccc2)C(C(=O)OC)=C1C (stereo not given)
inactive: Potency [1] | Potency [2] | Potency [3] | Potency [4] | Potency [5]

CC=COC(=O)N[C@@H](c1ccccc1)[C@]1(C(=O)OCC)CCCC1=O
inactive: Potency [1] | Potency [2] | Potency [3] | Potency [4] | Potency [5]

CC[C@H](C)[C@@H](NC(=O)O[C@H]1C(=O)c2cc(OC)ccc2O[C@@H]1c1ccc(OC)c(Br)c1)C(=O)OC
inactive: Potency [1] | Potency [2] | Potency [3] | Potency [4] | Potency [5]

COC(=O)CC1c2ccccc2C(Cc2ccc(OC)cc2)=C(C)N1C(=O)OC (stereo not given)
inactive: Potency [1] | Potency [2] | Potency [3] | Potency [4] | Potency [5]

CCN1C(=O)[C@@H]2[C@H]3[C@H](O)[C@H](O)CC(=NO[C@H](C)c4cn([C@@H]5COC[C@@H]5O)nn4)[C@@H]3CC[C@H]2C1=O
inactive: Potency [1] | Potency [2] | Potency [3] | Potency [4] | Potency [5]

COc1cc(C(CC2=CCCCC2)NC(=O)C(F)(F)F)cc(OC)c1OC (stereo not given)
inactive: Potency [1] | Potency [2] | Potency [3] | Potency [4] | Potency [5]

CNc1ccccc1C(=O)OCC(C)=O
inactive: activity change, negative = inhibition [6] 24.8% [at 11.4 µM] | activity change, negative = inhibition [7] -11.5% [at 11.4 µM] | activity change, negative = inhibition [8] 9.06% [at 11.4 µM] | activity, negative = inhibition [9] -17.8% [at 11.4 µM] | Potency [1] | Potency [2] | Potency [3] | Potency [4] | Potency [5]

CCN1C(=NCCCOC(C)C)NC(c2ccccc2)C(C(=O)OC)=C1C (stereo not given)
inactive: Potency [1] | Potency [2] | Potency [3] | Potency [4] | Potency [5]

C[C@@H]1CC[C@H]2C(=O)N(Cc3ccccc3)C[C@@H](O)CN2[C@@H]1c1cccc(Br)c1
inactive: Potency [1] | Potency [2] | Potency [3] | Potency [4] | Potency [5]

O=C1CCCC=C1[C@@H](O)CCOC(c1ccccc1)(c1ccccc1)c1ccccc1
inactive: Potency [5]
active: Potency [6] 0.794 µM | Potency [9] 0.251 µM | Potency [1] 1.51 µM | Potency [2] 1.69 µM | Potency [3] 1.51 µM

Cc1cc2c(c(=O)n1Cc1ccccc1)[C@H]1O[C@](CCCCN3C(=O)c4ccccc4C3=O)(Cc3ccccc31)O2
active: Potency [1] 1.9 µM | Potency [2] 1.69 µM | Potency [3] 1.69 µM | Potency [4] 1.35 µM
inactive: Potency [5]

COc1ccc([C@]23Cc4ccccc4[C@H](O2)C2=C(O3)C(=O)c3ccccc3C2=O)cc1
active: Potency [1] 1.69 µM | Potency [2] 1.69 µM | Potency [3] 1.51 µM
inactive: Potency [4] | Potency [5]

CC[C@@H](c1ccccc1)n1c(=O)n2n(c1=O)[C@H]1[C@H](O)[C@@H]3O[C@H]3C(=NOCc3ccccc3)[C@H]1CC2
inactive: Potency [1] | Potency [2] | Potency [3] | Potency [4] | Potency [5]

CC#CCN1C(=O)NC(c2ccccc2)C(C(=O)OC)=C1C (stereo not given)
inactive: Potency [1] | Potency [2] | Potency [3] | Potency [4] | Potency [5]

CCOC(=O)CN1C(=O)NC(CCc2ccccc2)C(C(=O)OC)=C1C (stereo not given)
inactive: Potency [1] | Potency [2] | Potency [3] | Potency [4] | Potency [5]

COC(=O)N[C@H](c1ccccc1)C(C(=O)OC)C(=O)OC
inactive: Potency [4] | Potency [5]
active: Potency [1] 1.51 µM | Potency [2] 1.9 µM | Potency [3] 1.9 µM

CCCCc1cc2c(cn1)=C(OC(=O)c1cccs1)C(C)(OC(=O)CC)C(=O)C=2 (stereo not given)
active: Potency [1] 1.69 µM | Potency [2] 1.69 µM | Potency [3] 1.9 µM
inactive: Potency [4] | Potency [5]

COc1ccc(O[C@H]2C=C[C@@H](c3ccccc3)O[C@H]2COC(=O)CCC(C)=NO[C@@H]2O[C@H](COC(C)=O)[C@@H](OC(C)=O)[C@H](OC(C)=O)[C@@H]2OC(C)=O)cc1
inactive: Potency [1] | Potency [2] | Potency [3] | Potency [4] | Potency [5]

CCc1cc2c(nc1CC)CCN(CCC(C)=NOC[C@@H](O)[C@H]1O[C@@H]3OC(C)(C)O[C@H]3[C@@H]1O)C2
inactive: Potency [1] | Potency [4] | Potency [5]
active: Potency [2] 1.69 µM | Potency [3] 2.94 µM

CCN1C(=NCc2cccc(C(F)(F)F)c2)NC(c2cccs2)C(C(=O)OC)=C1C (stereo not given)
inactive: Potency [1] | Potency [2] | Potency [3] | Potency [4] | Potency [5]

C=CCC(Nc1ccc(OC)cc1)C(=O)OCC (stereo not given)
inactive: Potency [1] | Potency [2] | Potency [3] | Potency [4] | Potency [5]

COc1ccc(NC2=CC(c3ccccc3)N(c3ccc(OC)cc3)C2=O)cc1 (stereo not given)
inactive: Potency [1] | Potency [2] | Potency [3] | Potency [4] | Potency [5]
